Source: PubChem BioAssay
Rv3671c protease = inhibitors of M. tuberculosis serine protease Rv3671c; inhibition, % at 5.96 µM; P9WHR9; 320,000 tested, 0.048% active; AID 2606; in the data active = inhibition above about 38%;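 note: extracellular domain of Rv3671c used as enzyme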
Mtb betalactam = beta-lactam sensitization of Mtb H37Rv; AID 434955; 330,000 tested, 0.27% active; inhibition, % at 25 µM; M. tuberculosis H37Rv growth with meropenem, percent inhibition; call rule not given here;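 note: growth measured after seven days incubation then overnight dye step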
GDH-TPI counter-1 = counter-screen for M. tuberculosis FBA inhibitors: GDH-TPI coupled enzymes | GDH-TPI coupled enzyme counterscreen, NADH absorbance | inhibition, % at 4.8 µM | 360,000 tested, 1.2% active | AID 588335; in the data active = inhibition above about 30%
UGM FP inh = Mtb UDP-galactopyranose mutase inhibition | purified UGM, fluorescence polarization probe displacement | 320,000 tested, 0.06% active | P9WIQ1 | inhibition, % at 10 µM; in the data active = inhibition above about 10%, passing the limit was not always enough
Mtb FBA inh = inhibitors of M. tuberculosis fructose-bisphosphate aldolase; purified M. tuberculosis FBA, fluorescence read-out; 360,000 tested, 2.3% active; P9WQA3; inhibition, % at 1 µM; AID 588726
RecA intein inh = inhibitors of M. tuberculosis RecA intein splicing | cell-free RecA intein splicing, fluorescence | P9WHJ3 | 290,000 tested, 0.75% active | inhibition, % (no concentration beside the values) | AID 2221; in the data active = inhibition above about 30%
Target sequence (P9WHJ3 whole entry, looked up): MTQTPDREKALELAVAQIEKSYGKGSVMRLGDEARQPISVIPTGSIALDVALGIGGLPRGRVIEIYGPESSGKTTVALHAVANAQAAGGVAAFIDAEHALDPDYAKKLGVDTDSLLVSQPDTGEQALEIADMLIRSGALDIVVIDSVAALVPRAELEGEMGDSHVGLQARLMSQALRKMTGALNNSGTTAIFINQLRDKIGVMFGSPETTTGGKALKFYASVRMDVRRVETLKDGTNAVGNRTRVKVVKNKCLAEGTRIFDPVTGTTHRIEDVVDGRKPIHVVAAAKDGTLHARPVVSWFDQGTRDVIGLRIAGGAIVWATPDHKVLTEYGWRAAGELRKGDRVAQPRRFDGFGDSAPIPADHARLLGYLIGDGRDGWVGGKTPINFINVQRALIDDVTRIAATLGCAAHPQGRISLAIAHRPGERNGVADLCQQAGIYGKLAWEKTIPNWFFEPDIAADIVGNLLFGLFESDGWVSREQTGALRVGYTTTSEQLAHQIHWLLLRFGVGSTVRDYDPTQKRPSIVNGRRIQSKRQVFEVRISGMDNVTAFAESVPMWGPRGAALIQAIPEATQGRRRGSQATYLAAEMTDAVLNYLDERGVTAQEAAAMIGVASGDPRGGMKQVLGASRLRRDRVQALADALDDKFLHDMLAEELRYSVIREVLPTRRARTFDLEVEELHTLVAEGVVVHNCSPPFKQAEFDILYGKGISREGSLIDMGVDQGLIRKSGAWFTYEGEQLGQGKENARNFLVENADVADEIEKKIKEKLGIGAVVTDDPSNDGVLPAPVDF
Mtb FBA inh conf = Mtb FBA inhibition, confirmed. shares compounds with Mtb FBA inh. purified M. tuberculosis FBA, fluorescence read-out. inhibition, % at 1 µM. 5,600 tested, 78% active. AID 651616
GDH-TPI counter-2 = inhibits GDH-TPI coupling enzymes, flagging Mtb FBA hits | shares compounds with Mtb FBA inh | GDH-TPI coupled enzyme counterscreen, fluorescence | inhibition, % at 1 µM | 5,600 tested, 81% active | AID 652141; in the data active = inhibition above about 10%
A number is an active result. A selection: hits, their analogues and other compounds. The true share with any hit is near 4%. Cut-off read from the data, not from the text of the source, unless noted: active = inhibition above about 27%; inactive = the rest.

O=c1ccc2ccc(OCCOc3cccc(Cl)c3)cc2o1 was read as Rv3671c protease inactive, Mtb betalactam inactive, GDH-TPI counter-1 inactive, UGM FP inh inactive, Mtb FBA inh 49.4, RecA intein inh inactive, Mtb FBA inh conf 173.1 and GDH-TPI counter-2 157.2.
Screening Nc1ccccc1C(=O)NCCN1CCNC1=O returned Rv3671c protease inactive, Mtb betalactam inactive, GDH-TPI counter-1 inactive, UGM FP inh inactive, Mtb FBA inh 93, RecA intein inh inactive, Mtb FBA inh conf 90 and GDH-TPI counter-2 77.
Nc1cccc(Oc2ccc3c(c2)C(=O)N(CC2CCCO2)C3=O)c1 (centres undefined) was read as Rv3671c protease inactive, Mtb betalactam inactive, GDH-TPI counter-1 inactive, UGM FP inh inactive, Mtb FBA inh inactive and RecA intein inh inactive.
`O=C(Nc1cccnc1)c1cc2c(s1)-c1ccccc1OC2` gave Rv3671c protease inactive, Mtb betalactam inactive, GDH-TPI counter-1 37, UGM FP inh inactive, Mtb FBA inh 73, RecA intein inh inactive, Mtb FBA inh conf 71 and GDH-TPI counter-2 54.
Cc1ccc2nc(N3CCN(C(=O)CCCC(=O)O)CC3)nc(-c3ccccc3)c2c1 was read as Rv3671c protease inactive, Mtb betalactam inactive, GDH-TPI counter-1 inactive, UGM FP inh inactive, Mtb FBA inh 32.0, RecA intein inh inactive, Mtb FBA inh conf 73.1 and GDH-TPI counter-2 37.9.
CCN(CC)C(=O)c1[nH]cnc1C(=O)NC1CCN(C(=O)OC(C)(C)C)CC1 was read as Rv3671c protease inactive, Mtb betalactam inactive, GDH-TPI counter-1 inactive, UGM FP inh inactive and Mtb FBA inh inactive.
`CC(=O)c1coc2c1cc(O)c1ccccc12` gave Rv3671c protease inactive, Mtb betalactam inconclusive, GDH-TPI counter-1 inactive, UGM FP inh inactive, Mtb FBA inh inactive and RecA intein inh inactive.
For O=C(COC(=O)c1ccccc1NCCO)Nc1cc(C(F)(F)F)ccc1N1CCOCC1 the results were Rv3671c protease inactive, Mtb betalactam inactive, GDH-TPI counter-1 inactive, UGM FP inh inactive, Mtb FBA inh 70, RecA intein inh inactive, Mtb FBA inh conf inactive and GDH-TPI counter-2 inactive.
`Cc1c(Cc2ccccc2)c(=O)oc2cc(OCC(=O)NCC3CCC(C(=O)O)CC3)ccc12` (centres undefined) gave Rv3671c protease inactive, Mtb betalactam inactive, GDH-TPI counter-1 34, UGM FP inh inactive, Mtb FBA inh 104, Mtb FBA inh conf inactive and GDH-TPI counter-2 inactive.
`CCOC(=O)N1CCN(C(=O)COC(=O)c2oc3ccc(OC)cc3c2C)CC1` gave Rv3671c protease inactive, Mtb betalactam inactive, GDH-TPI counter-1 inactive, UGM FP inh inactive, Mtb FBA inh 48, RecA intein inh inactive, Mtb FBA inh conf active and GDH-TPI counter-2 active.
`C[C@]12c3[nH]c4cc(-c5ccco5)ccc4c3CCN1C(=O)[C@@H](CC(=O)NCc1ccco1)C[C@@H]2C(=O)N1CCCCC1` gave GDH-TPI counter-1 inactive, Mtb FBA inh 32, Mtb FBA inh conf 117 and GDH-TPI counter-2 70.
Screening Cc1cc(OCc2nn[nH]n2)c2c3c(c(=O)oc2c1)CCCC3 returned Rv3671c protease inactive, Mtb betalactam inactive, GDH-TPI counter-1 inactive, UGM FP inh inactive, Mtb FBA inh 83.7, RecA intein inh inactive, Mtb FBA inh conf 58.7 and GDH-TPI counter-2 47.2.
Screening CC(Oc1ccc2c(-c3ccccc3)cc(=O)oc2c1)C(=O)NCCN1CCOCC1 (centres undefined) returned Rv3671c protease inactive, Mtb betalactam inactive, GDH-TPI counter-1 inactive, UGM FP inh inactive, Mtb FBA inh inactive and RecA intein inh inactive.
Screening COCCn1nnnc1C(c1ccccc1OC)N1CCN(c2ccccc2)CC1 (centres undefined) returned Rv3671c protease inactive, Mtb betalactam inactive, GDH-TPI counter-1 inactive, UGM FP inh inactive, Mtb FBA inh 40, RecA intein inh inactive, Mtb FBA inh conf 60 and GDH-TPI counter-2 41.
Screening O=C(O)C(=O)/C(=C\c1cccc(Cl)c1)c1ccc2ccccc2n1 returned Rv3671c protease inactive, Mtb betalactam inactive, GDH-TPI counter-1 inactive, UGM FP inh inactive, Mtb FBA inh 79, RecA intein inh inactive, Mtb FBA inh conf active and GDH-TPI counter-2 active.
CCN(CC)S(=O)(=O)c1ccc(-c2cn3ccccc3n2)cc1 was read as GDH-TPI counter-1 inactive, Mtb FBA inh 86, Mtb FBA inh conf 158 and GDH-TPI counter-2 113.
Oc1ccccc1-c1nc2c3ccccc3c3ccccc3c2[nH]1 was read as Rv3671c protease inactive, Mtb betalactam inactive, GDH-TPI counter-1 inactive, UGM FP inh inactive, Mtb FBA inh 94, RecA intein inh inactive, Mtb FBA inh conf 99 and GDH-TPI counter-2 90.
For NC(=O)c1ccccc1NS(=O)(=O)Cc1ccc(Cl)cc1 the results were Rv3671c protease inactive, Mtb betalactam inactive, GDH-TPI counter-1 inactive, UGM FP inh inactive, Mtb FBA inh 69.8, RecA intein inh inactive, Mtb FBA inh conf inactive and GDH-TPI counter-2 inactive.
Screening Cc1nc2sc3c(O)cc(=O)[nH]c3c2c(C)c1C returned Rv3671c protease inactive, Mtb betalactam inactive, GDH-TPI counter-1 inactive, UGM FP inh inactive, Mtb FBA inh 33.1, RecA intein inh inactive, Mtb FBA inh conf 73.3 and GDH-TPI counter-2 68.8.
S=C(NCc1ccco1)Nc1ccc(Cl)cn1 was read as Rv3671c protease inactive, Mtb betalactam inactive, GDH-TPI counter-1 inactive, UGM FP inh inactive, Mtb FBA inh inactive and RecA intein inh inactive.
`Cc1ccc(S(=O)(=O)c2cc3c(=O)n4ccccc4nc3n(CC3CCCO3)c2=N)cc1C` (centres undefined) gave Rv3671c protease inactive, Mtb betalactam inactive, GDH-TPI counter-1 inactive, UGM FP inh inactive, Mtb FBA inh 37, RecA intein inh inactive, Mtb FBA inh conf 92 and GDH-TPI counter-2 63.
`CC(=O)Oc1ccc2c(=O)oc(-c3ccccc3)nc2c1` gave Rv3671c protease inactive, Mtb betalactam inactive, GDH-TPI counter-1 inactive, UGM FP inh inactive, Mtb FBA inh inactive and RecA intein inh inactive.
O=C(COC(=O)c1cc(S(=O)(=O)N2CCCCC2)ccc1N1CCOCC1)c1ccccc1 was read as Rv3671c protease inactive, Mtb betalactam inactive, GDH-TPI counter-1 inactive, UGM FP inh inactive, Mtb FBA inh inactive and RecA intein inh inactive.
For CCOC(=O)C(O)C1CCc2c([nH]c3ccc(C)cc23)C1=O (centres undefined) the results were Rv3671c protease inactive, Mtb betalactam inactive, GDH-TPI counter-1 inactive, UGM FP inh inactive, Mtb FBA inh inactive and RecA intein inh inactive.
For CC(=O)c1ccc(N2CCN(C(=S)Nc3ccc(Oc4ccccc4)cc3)CC2)cc1 the results were Rv3671c protease inactive, Mtb betalactam inactive, GDH-TPI counter-1 inactive, UGM FP inh inactive, Mtb FBA inh inactive and RecA intein inh inactive.
`CCOC(=O)C1(C)CCN1C(=O)c1ccco1` (centres undefined) gave GDH-TPI counter-1 inactive and Mtb FBA inh inactive.
Screening COc1ccc(-n2c(C)cc3cc(OC(C)=O)ccc32)cc1 returned Rv3671c protease inactive, Mtb betalactam inactive, GDH-TPI counter-1 inactive, UGM FP inh inactive, Mtb FBA inh 58, RecA intein inh inactive, Mtb FBA inh conf 68 and GDH-TPI counter-2 49.
Screening O=C(CSCc1ccc(Cl)cc1)N/N=C/c1c(Cl)cccc1Cl returned Rv3671c protease inactive, Mtb betalactam inactive, GDH-TPI counter-1 inactive, UGM FP inh inactive, Mtb FBA inh inactive and RecA intein inh inactive.
Cc1ccc(NC(=O)COC(=O)/C=C/c2ccc(Br)o2)cc1S(=O)(=O)N(C)C was read as Rv3671c protease inactive, Mtb betalactam inactive, GDH-TPI counter-1 inactive, UGM FP inh inactive, Mtb FBA inh inactive and RecA intein inh inactive.
